Out of some 5,500 compounds screened, about 2,000 (36%) were called active. Another 18% or so got no clear call; they are omitted. No stated cut-off is given here; in the data, active means normalized growth mostly below about 0.91 (no sharp cut-off); inconclusive means no clear call, values can overlap the other calls; inactive means mostly above about 0.92. The list shows a part of the results.
Assay: chemical genetic growth profiling, strain panel (AID 1159580);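 further: tested at 20 µM; growth read once vehicle control cultures reached saturation at 30 °C; 1 = growth at the plate median or of vehicle wells; lower values mean less growth of the strain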
Conditions: growth OD
[1] = S. cerevisiae deletion strains, locus YDL101C, strain DUN1, active compounds read low
[2] = S. cerevisiae deletion strains, locus YHR030C, strain SLT2, active compounds read low
[3] = S. cerevisiae deletion strains, locus YAL013W, strain DEP1, active compounds read low
[4] = S. cerevisiae deletion strains, locus YBR229C, strain ROT2, active compounds read low
[5] = S. cerevisiae deletion strains, locus YDL134C, strain PPH21, active compounds read low
[6] = S. cerevisiae deletion strains, locus YDR150W, strain NUM1, active compounds read low
[7] = S. cerevisiae deletion strains, locus YEL061C, strain CIN8, active compounds read low
[8] = S. cerevisiae deletion strains, locus YGR078C, strain PAC10, active compounds read low
[9] = S. cerevisiae deletion strains, locus YGR229C, strain SMI1, active compounds read low
[10] = S. cerevisiae deletion strains, locus YHR087W, strain rtc3, active compounds read low
[11] = S. cerevisiae deletion strains, locus YJL187C, strain SWE1, active compounds read low
[12] = S. cerevisiae deletion strains, locus YJR043C, strain POL32, active compounds read low
[13] = S. cerevisiae deletion strains, locus YJR075W, strain HOC1, active compounds read low
[14] = S. cerevisiae deletion strains, locus YLR039C, strain RIC1, active compounds read low
[15] = S. cerevisiae deletion strains, locus YLR058C, strain SHM2 (second series), active compounds read low
[16] = S. cerevisiae deletion strains, locus YLR085C, strain ARP6, active compounds read low
[17] = S. cerevisiae deletion strains, locus YLR262C, strain YPT6, active compounds read low
[18] = S. cerevisiae deletion strains, locus YML094W, strain GIM5, active compounds read low
[19] = S. cerevisiae deletion strains, locus YMR219W, strain ESC1, active compounds read low
[20] = S. cerevisiae deletion strains, locus YMR263W, strain SAP30, active compounds read low
[21] = S. cerevisiae deletion strains, locus YNL153C, strain GIM3, active compounds read low
[22] = S. cerevisiae deletion strains, locus YNL298W, strain CLA4 (second series), active compounds read low
[23] = S. cerevisiae deletion strains, locus YNL322C, strain KRE1, active compounds read low
[24] = S. cerevisiae deletion strains, locus YNR030W, strain Alg12, active compounds read low
[25] = S. cerevisiae deletion strains, locus YPL055C, strain LGE1, active compounds read low
[26] = S. cerevisiae deletion strains, locus YPL241C, strain CIN2, active compounds read low
[27] = S. cerevisiae deletion strains, locus YPR135W, strain CTF4, active compounds read low
[28] = S. cerevisiae strains, strain wild type, active compounds read low
[29] = S. cerevisiae deletion strains, locus YKL190W, strain CNB1, active compounds read low
[30] = S. cerevisiae deletion strains, locus YOL006C, strain TOP1, active compounds read low

Measured: normalized growth

O=[N+]([O-])c1cnc(Sc2nnc(SCc3cccc(C(F)(F)F)c3)s2)s1
active: S. cerevisiae deletion strains, locus YAR019C, strain CDC15, active compounds read low 0.098 | S. cerevisiae deletion strains, locus YBL105C, strain PKC1, active compounds read low 0.0818 | S. cerevisiae deletion strains, locus YBR135W, strain CKS1, active compounds read low 0.0984 | S. cerevisiae deletion strains, locus YBR136W, strain MEC1, active compounds read low 0.0945 | S. cerevisiae deletion strains, locus YBR160W, strain CDC28, active compounds read low 0.0963 | S. cerevisiae deletion strains, locus YDL017W, strain CDC7, active compounds read low 0.0822 | S. cerevisiae deletion strains, locus YDL028C, strain MPS1, active compounds read low 0.111 | [1] 0.107 | S. cerevisiae deletion strains, locus YDL108W, strain KIN28, active compounds read low 0.0971 | S. cerevisiae deletion strains, locus YDL132W, strain cdc53, active compounds read low 0.0889 | S. cerevisiae deletion strains, locus YDL214C, strain PRR2, active compounds read low 0.106 | S. cerevisiae deletion strains, locus YDR052C, strain DBF4, active compounds read low 0.0805 | S. cerevisiae deletion strains, locus YDR054C, strain cdc34, active compounds read low 0.0921 | S. cerevisiae deletion strains, locus YDR226W, strain ADK1, active compounds read low 0.0971 | S. cerevisiae deletion strains, locus YDR477W, strain SNF1, active compounds read low 0.101 | S. cerevisiae deletion strains, locus YER123W, strain YCK3, active compounds read low 0.111 | S. cerevisiae deletion strains, locus YER133W, strain GLC7, active compounds read low 0.107 | S. cerevisiae deletion strains, locus YFL009W, strain cdc4, active compounds read low 0.102 | S. cerevisiae deletion strains, locus YFL029C, strain CAK1, active compounds read low 0.098 | S. cerevisiae deletion strains, locus YFR003C, strain YPI1, active compounds read low 0.0893 | S. cerevisiae deletion strains, locus YFR019W, strain FAB1, active compounds read low 0.106 | S. cerevisiae deletion strains, locus YFR028C, strain CDC14, active compounds read low 0.0995 | S. cerevisiae deletion strains, locus YGR040W, strain KSS1, active compounds read low 0.0976 | S. cerevisiae deletion strains, locus YGR052W, strain FMP48, active compounds read low 0.101 | S. cerevisiae deletion strains, locus YGR092W, strain DBF2, active compounds read low 0.0989 | [2] 0.131 | S. cerevisiae deletion strains, locus YHR079C, strain IRE1, active compounds read low 0.0953 | S. cerevisiae deletion strains, locus YHR082C, strain KSP1, active compounds read low 0.13 | S. cerevisiae deletion strains, locus YHR205W, strain SCH9, active compounds read low -0.0106 | S. cerevisiae deletion strains, locus YIL147C, strain SLN1, active compounds read low 0.102 | S. cerevisiae deletion strains, locus YJL095W, strain BCK1, active compounds read low 0.118 | S. cerevisiae deletion strains, locus YJL128C, strain PBS2, active compounds read low 0.0978 | S. cerevisiae deletion strains, locus YJL157C, strain FAR1, active compounds read low 0.0837 | S. cerevisiae deletion strains, locus YJR016C, strain ILV3, active compounds read low 0.0869 | S. cerevisiae deletion strains, locus YJR066W, strain TOR1 (second series), active compounds read low 0.0917 | S. cerevisiae deletion strains, locus YJR066W, strain TOR1, active compounds read low 0.122 | S. cerevisiae deletion strains, locus YKL048C, strain ELM1, active compounds read low 0.111 | S. cerevisiae deletion strains, locus YKL067W, strain YNK1, active compounds read low 0.105 | S. cerevisiae deletion strains, locus YKL101W, strain HSL1, active compounds read low 0.1 | S. cerevisiae deletion strains, locus YKL193C, strain SDS22, active compounds read low 0.0958 | S. cerevisiae deletion strains, locus YKL203C, strain TOR2, active compounds read low 0.111 | S. cerevisiae deletion strains, locus YLR113W, strain HOG1, active compounds read low 0.127 | S. cerevisiae deletion strains, locus YLR133W, strain CKI1, active compounds read low 0.0966 | S. cerevisiae deletion strains, locus YLR403W, strain SFP1, active compounds read low -0.00531 | S. cerevisiae deletion strains, locus YML070W, strain DAK1, active compounds read low 0.103 | S. cerevisiae deletion strains, locus YMR001C, strain CDC5, active compounds read low 0.0974 | S. cerevisiae deletion strains, locus YMR205C, strain PFK2 (second series), active compounds read low 0.101 | S. cerevisiae deletion strains, locus YMR277W, strain FCP1, active compounds read low 0.0974 | S. cerevisiae deletion strains, locus YNL006W, strain LST8, active compounds read low 0.0863 | S. cerevisiae deletion strains, locus YNL020C, strain ARK1, active compounds read low 0.109 | S. cerevisiae deletion strains, locus YNL161W, strain CBK1, active compounds read low 0.0953 | S. cerevisiae deletion strains, locus YNL183C, strain NPR1, active compounds read low 0.093 | S. cerevisiae deletion strains, locus YNL207W, strain RIO2, active compounds read low 0.0918 | S. cerevisiae deletion strains, locus YNL222W, strain SSU72, active compounds read low 0.1 | S. cerevisiae deletion strains, locus YNL307C, strain MCK1 (second series), active compounds read low 0.108 | S. cerevisiae deletion strains, locus YOL078W, strain AVO1, active compounds read low 0.0995 | S. cerevisiae deletion strains, locus YOL136C, strain PFK27, active compounds read low 0.0976 | S. cerevisiae deletion strains, locus YOR061W, strain CKA2, active compounds read low 0.0984 | S. cerevisiae deletion strains, locus YOR119C, strain RIO1, active compounds read low 0.105 | S. cerevisiae deletion strains, locus YOR231W, strain MKK1, active compounds read low 0.0992 | S. cerevisiae deletion strains, locus YOR329C, strain SCD5, active compounds read low 0.0854 | S. cerevisiae deletion strains, locus YPL031C, strain PHO85, active compounds read low 0.103 | S. cerevisiae deletion strains, locus YPL153C, strain RAD53, active compounds read low 0.0944 | S. cerevisiae deletion strains, locus YPL204W, strain HRR25, active compounds read low 0.107 | S. cerevisiae deletion strains, locus YPL209C, strain IPL1, active compounds read low 0.0842 | S. cerevisiae deletion strains, locus YPL256C, strain CLN2, active compounds read low 0.133 | S. cerevisiae deletion strains, locus YPR025C, strain CCL1, active compounds read low 0.0989 | S. cerevisiae deletion strains, locus YPR106W, strain ISR1, active compounds read low 0.0861 | S. cerevisiae deletion strains, locus YPR111W, strain DBF20, active compounds read low 0.0999 | S. cerevisiae deletion strains, strain NNK1, active compounds read low 0.0942 | S. cerevisiae deletion strains, strain TSCII, active compounds read low 0.102

S=c1[nH]nc(SCCSc2n[nH]c(=S)s2)s1
active: [11] 0.93
inactive: [3] 0.969 | [4] 1.04 | [1] 0.947 | [5] 0.993 | [6] 1.03 | [7] 1.02 | [8] 0.952 | [9] 0.987 | [2] 1.1 | [10] 1.02 | [12] 1.02 | [13] 1.06 | [14] 1 | [15] 0.989 | [16] 0.945 | [17] 1.16 | [18] 0.988 | [19] 0.969 | [20] 0.994 | S. cerevisiae deletion strains, locus YMR307W, strain GAS1, active compounds read low 1 | [21] 1 | [22] 0.963 | [23] 0.987 | [24] 0.989 | [25] 0.965 | [26] 0.984 | [27] 1.02 | [28] 0.988

O=[N+]([O-])c1ccccc1SCc1n[nH]c(=S)n1-c1cccc(C(F)(F)F)c1
inactive: [3] 0.973 | [4] 0.991 | S. cerevisiae deletion strains, locus YCL061C, strain MRC1, active compounds read low 0.989 | [1] 1 | [5] 1.01 | [6] 1.01 | [7] 0.969 | [8] 0.967 | [9] 0.994 | [2] 1.04 | [10] 1.01 | [12] 0.999 | [13] 1.02 | [29] 0.974 | [14] 0.988 | [15] 0.996 | [16] 0.87 | [17] 1.01 | [18] 0.967 | [19] 0.992 | [20] 1 | [21] 1.03 | [22] 0.932 | [23] 0.97 | [24] 0.94 | [30] 0.886 | [25] 0.99 | [26] 0.985 | [27] 1.13 | [28] 0.975

FC(F)(F)c1cccc(CSc2n[nH]c(=S)s2)c1
inactive: [6] 0.903 | [2] 0.728 | [17] 0.838 | [18] 0.914
active: [3] 0.774 | [4] 0.479 | [1] 0.522 | [5] 0.883 | [7] 0.861 | [8] 0.427 | [10] 0.592 | [11] 0.51 | [12] 0.791 | [13] 0.31 | [29] 0.887 | [14] 0.706 | [15] 0.797 | [16] 0.593 | [19] 0.606 | [20] 0.763 | [21] 0.533 | [22] 0.787 | [23] 0.873 | [24] 0.824 | [30] 0.409 | [26] 0.833 | [27] 0.638

Reference: PubChem BioAssay AID1159580 (chemical genetic matrix, 2015)
